Measured potencies and affinities stand elsewhere. Active and inactive are the calls of the source. How the calls were made is not given here.
These compounds were tested against CAAX prenyl protease 2 (Homo sapiens) (UniProt Q9Y256) (assay: human Rce1 protease inhibitors, dose response, biochemical, yeast membranes, quenched-peptide fluorescence, cherry-pick (AID 588849)). Settings: yeast membrane fractions expressing human Rce1, quenched-peptide fluorescence, 4 h; series mostly up to 10 µM.
CAAX prenyl protease 2 (Homo sapiens), sequence (Q9Y256 whole entry, looked up): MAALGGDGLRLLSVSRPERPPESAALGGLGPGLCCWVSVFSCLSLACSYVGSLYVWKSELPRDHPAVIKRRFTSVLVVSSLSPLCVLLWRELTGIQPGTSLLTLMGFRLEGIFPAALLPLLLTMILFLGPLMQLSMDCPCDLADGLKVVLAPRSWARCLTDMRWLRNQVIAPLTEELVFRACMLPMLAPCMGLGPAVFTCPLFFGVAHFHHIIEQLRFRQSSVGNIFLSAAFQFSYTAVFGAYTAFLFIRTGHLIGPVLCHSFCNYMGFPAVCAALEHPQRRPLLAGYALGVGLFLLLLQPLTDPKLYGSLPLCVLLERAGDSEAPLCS

outcome, inactive:
CCOc1ccc(-n2c(SCc3ccc([N+](=O)[O-])cc3)nnc2-c2ccc(OC)cc2)cc1, CCC1CCCCN1C(=O)NC(=O)c1ccccc1 (stereo not given), CCCN(CCC)CCNC(=O)c1cc2c(-c3ccc(Cl)cc3)nn(C)c2s1, CN1CCN(C(=S)NC(=O)c2ccccc2Cl)CC1, O=C(O)c1ccc2cccc(Cl)c2c1O, CCCCCCCCCCOC(=O)Cn1c(COc2ccc(C)cc2)[n+](C)c2ccccc21, COc1ccc(C2CC(c3ccc4ccccc4c3)=NN2C(=O)CNC2CCCCC2)cc1 (stereo not given), O=S(=O)(c1ccccc1)c1cnn2c(C(F)(F)F)cc(-c3ccc(F)cc3)nc12, O=C1NC(c2ccc(Br)cc2)Nc2ccccc21 (stereo not given), COc1ccc(CCN(C)C(=O)c2ccc(S(=O)(=O)Nc3ccccc3C)cc2)cc1OC, COCCCNC(=O)c1cc2cc3cc(OC)ccc3nc2o1, C/C(CC1(O)C(=O)Nc2ccccc21)=N\O (stereo not given), CCN(CC)CCNC(=O)CSc1c2c(nc3cc(Cl)ccc13)CCCC2, Cc1ccc(N=Cc2c(O)n(C)c(=O)n(C)c2=O)nc1, Cc1cc(NC(=O)c2oc3ccccc3c2C)ccc1-n1cnnn1, N=c1c(C(=O)NCc2ccc(F)cc2)cc2c(=O)n3ccccc3nc2n1Cc1cccnc1, O=C1CN(C(=O)NCC(=O)N2CCCC2)c2ccccc2N1, CCn1cc(/C=C(\NC(=O)c2ccccc2Cl)C(=O)N2CCOCC2)c2ccccc21, CCCCCCCCCC[N+](C)(C)CC/C=C1/c2ccccc2Sc2ccc(Cl)cc21, COc1ccc(CSc2ccc(-c3nc4ccccn4c3NCc3ccccc3)cc2OC)cc1

Reference: PubChem BioAssay AID588849 (Broad Institute, 2011)
